Data taken from PubChem BioAssay (EPA / NIEHS).
Active and inactive are the calls of the source. How the source made its calls: active means hit-call score of the fitted dose curve at least 0.9, where 1 is the maximum; inactive means score below 0.9.

Key:
[1] = read-out: Interleukin-1 alpha (IL1a), IL1A (gene 3552); experiment: BSK_KF3CT_IL1a: BioMAP Diversity Plus: KF3CT Assay for Interleukin-1 alpha (IL1a) Biomarker Activity (AID 2283070); conditions: primary human keratinocytes with fibroblasts; actives raise or lower the signal
Summary of the method: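 Primary human keratinocyte plus foreskin fibroblast co-culture, dosed and measured at 24 h in 96-well plates. IL-1a level quantified by ELISA; bidirectional fit relative to DMSO.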

[2] = read-out: Transforming growth factor beta 1 (TGFb1), TGFB1 (gene 7040); experiment: BSK_KF3CT_TGFb1: BioMAP Diversity Plus: KF3CT Assay for Transforming growth factor beta 1 (TGFb1) Biomarker Activity (AID 2283072); conditions: primary human keratinocytes with fibroblasts; actives raise or lower the signal
Summary of the method: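 Human keratinocyte/foreskin fibroblast co-culture; TGF-b1 measured by ELISA 24 h after dosing, fitted bidirectionally versus DMSO. Cytotoxicity checked in parallel cultures by total protein (SRB staining, 560 nm).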

[3] = read-out: C-C motif chemokine 2 (Homo sapiens) (UniProt P13500); experiment: BSK_KF3CT_MCP1: BioMAP Diversity Plus: KF3CT Assay for Monocyte Chemoattractant Protein 1 (MCP1/CCL2) Biomarker Activity (AID 2283073); conditions: primary human keratinocytes with fibroblasts; actives raise or lower the signal
Summary of the method: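 Biomarker MCP-1 is measured by ELISA in primary human keratinocytes co-cultured with foreskin fibroblasts, 24 h after chemical treatment; DMSO serves as the negative control and activity baseline.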

[4] = read-out: Matrix Metallopeptidase 9 (MMP9), MMP9 (gene 4318); experiment: BSK_KF3CT_MMP9: BioMAP Diversity Plus: KF3CT Assay for Matrix Metallopeptidase 9 (MMP9) Biomarker Activity (AID 2283074); conditions: primary human keratinocytes with fibroblasts; actives raise or lower the signal
Summary of the method: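 Human keratinocyte and foreskin fibroblast co-culture exposed to chemicals for 24 h; MMP9 biomarker measured by ELISA, bidirectional fitting relative to DMSO; cytotoxicity tracked by SRB total protein staining in parallel cultures.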

[5] = read-out: urokinase plasminogen activator (uPA), PLAU (gene 5328); experiment: BSK_KF3CT_uPA: BioMAP Diversity Plus: KF3CT Assay for urokinase plasminogen activator (uPA) Biomarker Activity (AID 2283075); conditions: primary human keratinocytes with fibroblasts; actives raise or lower the signal
Summary of the method: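 Primary human keratinocyte/foreskin fibroblast co-culture exposed to chemical; uPA measured by ELISA at 24 h. Bidirectional fit versus DMSO, with parallel SRB total-protein staining for cytotoxicity.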

CD40, CD40 (gene 958) [6] = experiment: BSK_LPS_CD40: BioMAP Diversity Plus: LPS Assay for CD40 Biomarker Activity (AID 2283076); conditions: primary human HUVEC with PBMC; actives raise or lower the signal
Summary of the method: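 Using a multiplexed primary human co-culture (umbilical vein endothelium plus PBMC), CD40 was read by ELISA 24 h after dosing, with cytotoxicity tracked by sulforhodamine B staining of parallel cultures and activity fitted bidirectionally versus DMSO.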

[7] = read-out: E-selectin (Homo sapiens) (UniProt P16581); experiment: BSK_LPS_Eselectin: BioMAP Diversity Plus: LPS Assay for Eselectin Biomarker Activity (AID 2283077); conditions: primary human HUVEC with PBMC; actives raise or lower the signal
Summary of the method: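 Dose chemical onto LPS-driven HUVEC/PBMC co-culture; after 24 h, run ELISA for E-selectin; fit up- and down-going responses relative to DMSO control.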

[8] = read-out: Interleukin-8 (IL8), CXCL8 (gene 3576); experiment: BSK_LPS_IL8: BioMAP Diversity Plus: LPS Assay for Interleukin-8 (IL8) Biomarker Activity (AID 2283078); conditions: primary human HUVEC with PBMC; actives raise or lower the signal
Summary of the method: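 In this LPS system, chemical-treated human umbilical vein endothelium/PBMC co-cultures were harvested at 24 h for IL-8 ELISA.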

[9] = BSK_LPS_SRB: Viability Assessment in the BioMAP Diversity Plus: LPS Assay (AID 2283079); conditions: primary human HUVEC with PBMC;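 further: total protein by sulforhodamine B absorbance as a cytotoxicity measure; measured one day after compound addition; fitted in both directions against DMSO so loss or gain of signal counts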
Summary of the method: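 Cytotoxicity endpoint in human endothelial–PBMC co-culture: 24 h exposure, then SRB (0.1%) staining, 560 nm read.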

[10] = read-out: Interleukin-1 alpha (IL1a), IL1A (gene 3552); experiment: BSK_LPS_IL1a: BioMAP Diversity Plus: LPS Assay for Interleukin-1 alpha (IL1a) Biomarker Activity (AID 2283080); conditions: primary human HUVEC with PBMC; actives raise or lower the signal
Summary of the method: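 Primary human HUVEC and PBMC co-culture stimulated with LPS is dosed and harvested at 24 h. Both increases and decreases in ELISA-measured IL-1a are scored relative to DMSO.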

[11] = read-out: Monocyte Chemoattractant Protein-1 (MCP1), CCL2 (gene 6347); experiment: BSK_LPS_MCP1: BioMAP Diversity Plus: LPS Assay for Monocyte Chemoattractant Protein-1 (MCP1) Biomarker Activity (AID 2283081); conditions: primary human HUVEC with PBMC; actives raise or lower the signal
Summary of the method: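 Values derive from bidirectional fitting against DMSO of ELISA-measured MCP-1 in a human primary endothelial and mononuclear cell co-culture, 24 h after chemical addition under LPS activation.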

[12] = BSK_LPS_PGE2: BioMAP Diversity Plus: LPS Assay for Prostaglandin E2 (PGE2) Biomarker Activity (AID 2283082); conditions: primary human HUVEC with PBMC; actives raise or lower the signal
Summary of the method: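 HUVEC plus human PBMC co-culture stimulated with LPS; secreted PGE2 quantified by ELISA 24 h after chemical dosing. Activity fitted bidirectionally against DMSO baseline; parallel SRB staining (0.1% SRB after 10% TCA fixation, 560 nm) flags overt cytotoxicity.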

[13] = read-out: Macrophage colony-stimulating factor (MCSF), CSF1 (gene 1435); experiment: BSK_LPS_MCSF: BioMAP Diversity Plus: LPS Assay for Macrophage colony-stimulating factor (MCSF) Biomarker Activity (AID 2283083); conditions: primary human HUVEC with PBMC; actives raise or lower the signal
Summary of the method: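 Bidirectional fit versus DMSO of ELISA-measured M-CSF in co-cultured human umbilical vein endothelial cells and PBMC, sampled 24 h after dosing.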

[14] = read-out: Tissue Factor, F3 (gene 2152); experiment: BSK_LPS_TissueFactor: BioMAP Diversity Plus: LPS Assay for Tissue Factor Biomarker Activity (AID 2283084); conditions: primary human HUVEC with PBMC; actives raise or lower the signal
Summary of the method: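 Read-out: CD142 ELISA, 24 h. System: LPS-driven human endothelial/PBMC co-culture. Analysis: up- or down-signal fitted against DMSO.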

[15] = read-out: Tumor necrosis factor (Homo sapiens) (UniProt P01375); experiment: BSK_LPS_TNFa: BioMAP Diversity Plus: LPS Assay for Tumour Necrosis Factor alpha (TNFa) Biomarker Activity (AID 2283085); conditions: primary human HUVEC with PBMC; actives raise or lower the signal
Summary of the method: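 Human umbilical vein endothelial cells co-cultured with PBMC and stimulated with LPS. TNFa was measured by ELISA 24 h after chemical dosing, fitted bidirectionally relative to DMSO.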

[16] = read-out: Vascular cell adhesion molecule 1 (VCAM1), VCAM1 (gene 7412); experiment: BSK_LPS_VCAM1: BioMAP Diversity Plus: LPS Assay for Vascular cell adhesion molecule 1 (VCAM1) Biomarker Activity (AID 2283086); conditions: primary human HUVEC with PBMC; actives raise or lower the signal
Summary of the method: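 Human umbilical vein endothelial cells co-cultured with PBMC and stimulated with LPS; VCAM-1 measured by ELISA 24 h after dosing. Bidirectional curve fitting against DMSO baseline; cytotoxicity tracked in parallel by SRB total-protein staining.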

CD38, CD38 (gene 952) = experiment: BSK_SAg_CD38: BioMAP Diversity Plus: SAg Assay for CD38 Biomarker Activity (AID 2283087); conditions: primary human HUVEC with PBMC; actives raise or lower the signal
Summary of the method: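 Human HUVEC plus PBMC co-culture stimulated with superantigen; CD38 measured by ELISA 24 h after chemical dosing. Fluorescence read-out, bidirectional fit against DMSO; cytotoxicity tracked in parallel by SRB and Alamar Blue.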

CD40, CD40 (gene 958) [17] = experiment: BSK_SAg_CD40: BioMAP Diversity Plus: SAg Assay for CD40 Biomarker Activity (AID 2283088); conditions: primary human HUVEC with PBMC; actives raise or lower the signal
Summary of the method: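 Endpoint derived by fitting increases or decreases versus DMSO controls. CD40 is detected by fluorescence ELISA in a human vascular co-culture of endothelium and PBMC at 24 h.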

CD69, CD69 (gene 969) = experiment: BSK_SAg_CD69: BioMAP Diversity Plus: SAg Assay for CD69 Biomarker Activity (AID 2283089); conditions: primary human HUVEC with PBMC; actives raise or lower the signal
Summary of the method: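 Values derive from bidirectional fitting relative to DMSO vehicle. Cells: umbilical vein endothelium plus peripheral blood mononuclear cells, treated 24 h before fluorescent ELISA for CD69.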

[18] = read-out: TIMP metallopeptidase inhibitor 2 (TIMP2), TIMP2 (gene 7077); experiment: BSK_KF3CT_TIMP2: BioMAP Diversity Plus: KF3CT Assay for TIMP metallopeptidase inhibitor 2 (TIMP2) Biomarker Activity (AID 2283071); conditions: primary human keratinocytes with fibroblasts; actives raise or lower the signal
Summary of the method: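 Co-culture of human primary keratinocytes and foreskin fibroblasts, measured 24 h after chemical dosing. TIMP-2 quantified by ELISA and fitted in both directions relative to DMSO. Cytotoxicity checked in parallel cultures by SRB total-protein staining.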

Measured: outcome

Chain of E-selectin (Homo sapiens) (P16581 whole entry, looked up): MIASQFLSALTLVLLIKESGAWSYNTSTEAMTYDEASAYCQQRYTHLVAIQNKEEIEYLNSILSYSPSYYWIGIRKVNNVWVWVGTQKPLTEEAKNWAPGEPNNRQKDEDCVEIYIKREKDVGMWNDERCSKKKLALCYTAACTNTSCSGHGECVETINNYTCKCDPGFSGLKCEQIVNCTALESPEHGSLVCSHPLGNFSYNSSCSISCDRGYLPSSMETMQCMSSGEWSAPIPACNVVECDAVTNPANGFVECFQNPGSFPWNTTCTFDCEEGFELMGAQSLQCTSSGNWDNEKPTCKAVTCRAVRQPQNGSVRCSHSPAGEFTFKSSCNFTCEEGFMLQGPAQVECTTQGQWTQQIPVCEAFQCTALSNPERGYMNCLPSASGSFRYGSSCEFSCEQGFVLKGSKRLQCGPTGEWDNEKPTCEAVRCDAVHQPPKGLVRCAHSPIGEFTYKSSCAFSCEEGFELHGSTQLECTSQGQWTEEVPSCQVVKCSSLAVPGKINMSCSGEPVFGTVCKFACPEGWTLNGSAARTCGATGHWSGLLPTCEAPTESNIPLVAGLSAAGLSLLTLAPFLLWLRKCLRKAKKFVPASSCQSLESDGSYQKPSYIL
Chain of Tumor necrosis factor (Homo sapiens) (P01375 whole entry, looked up): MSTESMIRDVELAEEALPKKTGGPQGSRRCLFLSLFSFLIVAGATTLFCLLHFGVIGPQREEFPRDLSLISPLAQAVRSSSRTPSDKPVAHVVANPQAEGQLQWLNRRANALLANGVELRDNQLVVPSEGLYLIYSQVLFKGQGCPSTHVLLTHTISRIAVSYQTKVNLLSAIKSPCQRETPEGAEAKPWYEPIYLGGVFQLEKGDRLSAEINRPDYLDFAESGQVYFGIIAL

CCCCCCOC(=O)CC(CC(=O)OCCCCCC)(OC(=O)CCC)C(=O)OCCCCCC
inactive: [1] | [2] | [3] | [4] | [5] | CD40, CD40 (gene 958) [6] | [7] | [8] | [9] | [10] | [11] | [12] | [13] | [14] | [15] | [16] | CD38, CD38 (gene 952) | CD40, CD40 (gene 958) [17] | CD69, CD69 (gene 969)

CCCC(CCC)C(=O)O
inactive: [1] | [18] | [2] | [3] | [4] | [5] | CD40, CD40 (gene 958) [6] | [7] | [8] | [9] | [12] | [13] | [14] | [15] | [16] | CD38, CD38 (gene 952) | CD40, CD40 (gene 958) [17] | CD69, CD69 (gene 969)
